Only some compounds are listed: those with a hit (about 1.4% of all), similar ones and a draw of the others.
p-CIP stab down: p/CIP-EGFP fusion destabilizers, primary screen, fluorescence, F442A cells; Q05BA5; 16 h; decrease of EGFP signal, % at 10 µM; 290,000 tested, 0.01% active; AID 1984, 2009;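 active means EGFP signal decrease of at least 30% at 10 µM or well 3 SD below plate mean, unless failing retest; inactive means the rest, including hits failing retest or dose response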
MsrA inhibitor: bovine MsrA enzyme inhibitors, primary screen, biochemical, absorbance, HTS; inhibition, % at 15.5 µM; 360,000 tested, 0.75% active; purified bovine MsrA, absorbance read-out;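 further: 0% = vehicle wells with enzyme and 100% = reference inhibitor wells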
MsrA act: bovine MsrA enzyme activators, primary screen, biochemical, absorbance, HTS; purified bovine MsrA, absorbance read-out; activation, % at 10.6 µM; 360,000 tested, 0.3% active; in the data active means activation above about 7.5%;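 further: 0% = vehicle and 100% = reference activator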
14-3-3 Bad inh: inhibitors of 14-3-3 zeta/Bad binding, primary screen, biochemical, TR-FRET, bovine 14-3-3 zeta | TR-FRET 14-3-3zeta/Dy647-pBad peptide displacement, 1 h | inhibition, % at 21.7 µM | 220,000 tested, 0.71% active | AID 781, 2007;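 active means inhibition above about 70%, limit read from the data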;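 further: 0% = full 14-3-3 plus peptide FRET controls and 100% = background without 14-3-3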
Target sequence (P63103 whole entry, looked up): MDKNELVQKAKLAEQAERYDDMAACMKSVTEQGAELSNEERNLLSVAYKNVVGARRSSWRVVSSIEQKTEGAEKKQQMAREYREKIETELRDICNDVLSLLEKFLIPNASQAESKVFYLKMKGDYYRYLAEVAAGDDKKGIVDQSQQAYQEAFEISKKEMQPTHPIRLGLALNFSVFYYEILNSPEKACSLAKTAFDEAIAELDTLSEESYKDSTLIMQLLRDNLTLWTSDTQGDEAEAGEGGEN
MsrA inh confirm: bovine MsrA inhibitors, retest, confirmation, biochemical, absorbance, HTS. shares compounds with MsrA inhibitor. purified bovine MsrA, absorbance read-out. inhibition, % at 15.5 µM. 2,300 tested, 41% active;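 further: coupled to thioredoxin reductase with NADPH and selenocystamine and DMSO as substrate; 0% = vehicle only and 100% = full effect of reference inhibitor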
Starred values were filed as active, the others as inactive; . = no result shown. Unless noted, no stated cut-off is given here; in the data, active means inhibition above about 4.5%; inactive means the rest.

SMILES | p-CIP stab down | MsrA inhibitor | MsrA act | 14-3-3 Bad inh | MsrA inh confirm
COC(=O)c1cc2c(c3c4cc(C)ccc4n(S(=O)(=O)c4ccc(OC)cc4)c13)C(=O)N(Cc1ccccc1)C2 | . | 0.7 | . | . | .
CC(=NCc1cccc(Cl)c1)c1nc(-c2ccco2)oc1O | -9.2 | 5.9* | -6.5 | -2.1 | 2.2
COC(=O)[C@]12C[C@H](CC(=O)NCC34CC5CC(CC(C5)C3)C4)C(=O)N(Cc3ccccc3)C1=C[C@H](C(C)(C)C)O[C@@H]2C | . | -0.8 | . | . | .
CN1CCN(Cc2nc3ccccc3c(=O)n2Cc2nc(-c3ccc([N+](=O)[O-])cc3)cs2)CC1 | -10.3 | 1.4 | -2.9 | 7.4 | .
COc1cc(/C=N/Nc2ccc(C(=O)O)cc2)ccc1O | 10.1 | 7.1* | -6.2 | 5.0 | 5.1*
COc1cccc(-c2cc(NC=O)c3ncc(-c4cccc(C(=O)NCCN(C)C)c4)n3c2)c1 | . | -0.7 | -3.5 | . | .
c1ccc(-n2cnc3ccccc32)nc1 | 5.1 | 0.4 | -3.3 | . | .
COc1ccc(/C=N/Nc2ccc(C(=O)O)cc2)c(OC)c1OC | -14.0 | 5.8* | -6.1 | . | 5.5*
Cc1ccc(-c2ccc(/C=N/NC(N)=S)o2)cc1 | -9.2 | 3.3 | -3.8 | 5.0 | .
CCCCc1nnn2c1C1c3cc(-c4cccnc4)ccc3CCN1C(=O)C2 (stereo not drawn) | . | 0.1 | . | . | .
O=C(O)c1cccc(-c2ccc(/C=N/Nc3nn[nH]n3)o2)c1 | -8.1 | 5.9* | -12.3 | -4.8 | 4.6*
C=CCN=C1CC(C)(C)CC(=O)/C1=C(\O)c1ccccc1 | -6.1 | 0.8 | -11.3 | 1.0 | .
COC(=O)c1ccc(NC2=CC(=O)CC(C)(C)C2)cc1 | -7.8 | 4.9* | -5.5 | -11.5 | 5.0*
O=c1cc2oc3cc(O)c(O)cc3c(-c3ccccc3O)c-2cc1O | -82.4 | . | -6.1 | 48.3 | .
COc1ccc(/C=C/C(=O)Nc2nc(C)c(C(=O)N(C)C)s2)cc1OC | -0.9 | 5.7* | -4.9 | 4.1 | 4.5
NC(=O)c1cc(-c2ccccc2)nc(N2CCOCC2)n1 | 5.8 | 0.7 | -3.1 | -2.9 | .
CCNc1ccc(S(N)(=O)=O)cc1[N+](=O)[O-] | -4.6 | 2.6 | -3.2 | 23.3 | .
Cc1cc(C)nc(NS(=O)(=O)c2ccc(N/C=C3\CCCC3=O)cc2)n1 | -7.7 | 5.2* | -8.1 | -8.3 | 5.5*
O=C(/C=C/c1ccc(O)c(O)c1)NC(=O)c1ccccc1O | -16.2 | 6.3* | -6.5 | . | 4.0
N=C1/C(=C/c2cccn2-c2ccc([N+](=O)[O-])cc2)C(=O)N=C2SC=CN12 | -13.0 | -0.3 | 1.6 | 11.4 | .
Cc1ccc(Cl)cc1N(CC(=O)NC1CCCC1)C(=O)c1csnn1 | -2.8 | -0.1 | -2.4 | . | .
CCCC(C)C(=O)NC1CCCCN(C)C1=O (stereo not drawn) | . | -0.5 | . | . | .
COc1ccc(-c2ccc3c(n2)CCCN3S(=O)(=O)c2ccc(C(F)(F)F)cc2)cc1 | . | 0.5 | . | . | .
COc1cc(/C=N/Nc2cc(C)nc(NS(=O)(=O)c3ccc(C)cc3)n2)ccc1O | 0.1 | 5.5* | -7.8 | 8.9 | 5.7*
Cc1nn2c(=O)cc(CSc3ccccc3NC(=O)c3ccccc3)nc2s1 | -5.3 | 17.3* | 2.3 | . | 13.1*
SMILES | p-CIP stab down | MsrA inhibitor | MsrA act | 14-3-3 Bad inh | MsrA inh confirm
Cc1cc(/C=C(\C#N)C(=O)Nc2ccccc2F)c(C)[nH]1 | -6.3 | 4.7* | 0.2 | -6.7 | 3.2
COC(=O)c1ccc(-c2ccc(/C=N/NC(=O)Cc3nnc(N)s3)o2)cc1 | -9.5 | 4.8* | 1.4 | 7.0 | 3.5
CC(C)C[C@H](NC(=O)N1CCn2c1nc1ccccc12)C(=O)NC1CCCCC1 | -19.6 | 0.0 | -2.4 | . | .
COc1cc(/C=N/Nc2nc(N3CCCC3)nc(N3CCCC3)n2)ccc1O | 4.4 | 5.2* | -13.2 | -4.2 | 2.1
Nc1ccc(C(=O)N/N=C2\CCCc3c2[nH]c2ccccc32)cc1 | -1.7 | 5.3* | -5.8 | -5.5 | 7.1*
Nc1ccn([C@@H]2O[C@H](C(=O)N[C@H](Cc3ccccc3)C(=O)N3CCN(C(=O)N4CCCCC4)CC3)[C@@H](O)[C@H]2O)c(=O)n1 | . | 0.2 | . | . | .
Nc1ccc(-c2nc3ncccc3o2)c(O)c1 | 0.0 | 9.8* | -7.2 | . | 7.2*
COc1cc(/C=N/Nc2cc(C)nc(NS(=O)(=O)c3ccccc3)n2)ccc1O | -6.0 | 7.4* | -6.6 | 1.0 | 6.9*
CC(C)(C)c1ccc2c(c1)OC(C(=O)N/N=C\c1ccc(-c3cccc(C(=O)O)c3)o1)CO2 (stereo not drawn) | -2.5 | 1.4 | -2.0 | 7.5 | .
CCCCN(CC)C(=O)c1cc2cc3ccc(OC)cc3nc2o1 | 80.9 | 3.8 | -15.6 | 1.4 | .
CSc1ccc(/C=C/C(=O)NC(=O)c2ccccc2O)cc1 | 0.3 | 6.0* | -12.5 | -8.4 | 4.7*
Cc1nc(NC(=O)c2ccc(Br)s2)sc1C(=O)N(C)C | 20.4 | 5.0* | -12.6 | -2.9 | 2.1
CCOC(=O)N1CCN(/C=C(\C#N)c2nc3ccccc3s2)CC1 | -11.0 | 7.0* | -15.1 | 10.3 | 5.2*
Cc1cccc(OCC(=O)NCCNC(=O)c2ccco2)c1 | -4.1 | -0.2 | -1.6 | . | .
Cc1nn(-c2ccccc2[N+](=O)[O-])c(=O)c2ccccc12 | -7.2 | -0.2 | -1.5 | -2.4 | .
COc1cc(C=O)ccc1O | . | 6.2* | -7.5 | . | 3.3
Cc1ccc(-c2ccc(/C=N/NC(=O)c3ccccc3O)o2)cc1 | -2.2 | . | . | -1.1 | .
Cc1cc2c(c(=O)o1)[C@@]1(C(=O)N(C)c3cc(Br)ccc31)C1=C(CCCC1=O)O2 | . | 0.7 | . | . | .
O=C1NC(=S)N/C1=C/c1cccn1-c1ccc([N+](=O)[O-])cc1 | -1.3 | 5.1* | -10.3 | 2.5 | 0.7
CCc1ccc[n+](-c2[nH]c(=O)sc2/C=N/NC([S-])=Nc2ccccc2)c1 | -12.6 | 6.5* | -4.9 | -19.0 | 0.9
C1CCC(n2nnnc2CN2CCCC2)CC1 | -15.9 | 0.1 | -3.7 | -3.3 | .
COc1ccccc1/C=C/C=N/NC(=O)Cc1cccs1 | 15.6 | 5.0* | 1.0 | -3.0 | 3.6
Cc1cccc(CN2CCN(C3CN(Cc4cn(Cc5ccc(C(F)(F)F)cc5)nn4)S(=O)(=O)C3)CC2)c1 (stereo not drawn) | . | 0.6 | . | . | .
COCCn1c(/C=C/c2ccccc2)nc2ccccc21 | -6.0 | 5.1* | -4.8 | -5.9 | 4.4

Bioassay records: PubChem BioAssay, several laboratories
